Experimental data from PubChem BioAssay (Tox21).
Records with an inconclusive call do not appear. Activity calls are given as the source filed them. Unless noted, the call rests on the fitted dose curve.

Key:
[1] = Nuclear factor erythroid 2-related factor 2/antioxidant responsive element (Nrf2/ARE) small molecule agonists: qHTS cell viability counter screen in human keratinocytes (AID 1919968; active means well fitted curve in the direction sought with a large enough effect in the repeat runs; an effect the other way counts as inactive or inconclusive; further: nearly all actives have a fitted effect of over 55% in size)
Summary of the method: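 CellTiter-Fluor fluorescence, read 1 h after reagent, gave viability in the same wells as the ARE-luciferase assay. KeratinoSens cells (1,500/well) had 23 h compound exposure at 37 C/5% CO2 following 5 h plating.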

[2] = molecular target: Gonadotropin-releasing hormone receptor (Homo sapiens) (UniProt P30968); experiment: Human gonadotropin-releasing hormone receptor (GnRHR) small molecule agonists, calcium flux assay in GnRHR-HEK293 cells (AID 1920063); further: nearly all actives have a fitted effect of over 35% in size
Summary of the method: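 Agonist mode: compounds at 15 concentrations, in triplicate, went onto calcium dye-loaded GnRHR-HEK293 cells. Intracellular calcium was then followed as 480/540 nm fluorescence at 1 s intervals over 3 min.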

[3] = molecular target: KiSS-1 receptor (Homo sapiens) (UniProt Q969F8); experiment: Human kisspeptin (KISS1R) small molecule agonists, calcium flux assay in KISS1R-HEK293 cells (AID 1920064; active means well fitted curve in the direction sought with a large enough effect in the repeat runs; an effect the other way counts as inactive or inconclusive)
Summary of the method: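 Agonist mode: intracellular calcium rise tracked at 1 s intervals over 3 min (480/540 nm) immediately after compound addition to dye-loaded KISS1R-HEK293 stable cells. Each compound tested at 15 concentrations in triplicate.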

[4] = G protein-coupled receptor (GPCR) small molecule agonists, calcium flux assay: HEK293 wild type cell line counter screen (AID 1920065)
Summary of the method: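 Calcium flux counter screen: compound added in agonist mode at 15 concentrations in triplicate to dye-loaded parental HEK293 cells. Fluorescence (480/540) read kinetically for 3 min; ATP served as positive control.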

[5] = p53 small molecule agonists, cell-based qHTS assay with human liver microsomes (AID 1963577);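 further: p53 response element beta-lactamase reporter cells with liver microsomes plus NADPH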
Summary of the method: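 With metabolic activation: human liver microsomes (0.5 mg/mL final) plus NADPH (0.5 mg/mL final) added alongside compounds to p53RE-bla cells; 16 h 37 C exposure; beta-lactamase read by LiveBLAzer fluorescence.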

[6] = p53 small molecule agonists, cell-based qHTS assay with rat liver microsomes (AID 1963578)
Summary of the method: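 Metabolic activation by rat liver microsomes and NADPH, each 0.5 mg/mL final, added right after compounds to p53RE-bla reporter cells (4,000/well, plated 5 h earlier). 16 h at 37 C, then LiveBLAzer substrate for 2 h at room temperature in the dark; fluorescence read-out.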

[7] = p53 small molecule agonists, cell-based qHTS assay with human liver microsomes: qHTS cell viability counter screen (AID 1963579); further: nearly all actives have a fitted effect of over 45% in size
Summary of the method: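 Metabolic activation used human liver microsomes and NADPH, both 0.5 mg/mL final, over 16 hours at 37 C on p53RE-bla cells (4,000/well). Cytotoxicity measured by CellTiter-Glo luminescence, 30 min at room temperature.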

[8] = p53 small molecule agonists, cell-based qHTS assay with rat liver microsomes: qHTS cell viability counter screen (AID 1963580); further: nearly all actives have a fitted effect of over 45% in size
Summary of the method: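 Cytotoxicity counter screen: intracellular ATP read by CellTiter-Glo luminescence in the p53 reporter wells. HCT-116 p53RE-bla cells were treated for 16 h at 37 C alongside rat liver microsomes and NADPH, each 0.5 mg/mL final.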

[9] = p53 small molecule agonists, cell-based qHTS assay: qHTS cell viability counter screen (AID 1963581); further: nearly all actives have a fitted effect of over 45% in size
Summary of the method: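 Counter screen read by CellTiter-Glo luminescence (ATP content, 30 min at room temperature), run in the same wells as the beta-lactamase reporter read. HCT-116 p53RE-bla cells saw compounds for 16 h at 37 C.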

[10] = molecular target: 5-hydroxytryptamine receptor 2A (Homo sapiens) (UniProt P28223); experiment: 5-hydroxytryptamine receptor 2A (HTR2A) small molecule antagonists, cell-based qHTS assay (AID 1963586); further: nearly all actives have a fitted effect of over 45% in size
Summary of the method: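 CHO cells stably expressing human HTR2A were plated for 18 h at 37 C, then loaded with calcium dye for 1 h. Compounds were preincubated 5 min at room temperature before DOI (4 nM solution) was added. Kinetic fluorescence was read for 3 min.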

[11] = molecular target: 5-hydroxytryptamine receptor 2A (Homo sapiens) (UniProt P28223); experiment: 5-hydroxytryptamine receptor 2A (HTR2A) small molecule agonists, cell-based qHTS assay (AID 1963587); further: nearly all actives have a fitted effect of over 30% in size
Summary of the method: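 Kinetic calcium-flux fluorescence (2 min, 1 sec intervals) after compound addition in agonist mode. HTR2A-CHO cells were cultured 18 h, then dye-loaded 1 h at 37 C.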

[12] = molecular target: Muscarinic acetylcholine receptor M1 (Homo sapiens) (UniProt P11229); experiment: Cholinergic receptor muscarinic 1 (CHRM1) small molecule antagonists, cell-based qHTS assay (AID 1963588); further: nearly all actives have a fitted effect of over 40% in size
Summary of the method: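 Compounds were tested at 15 concentrations in three independent runs. Dye-loaded CHRM1-CHO cells were exposed 5 min at room temperature before stimulation by acetylcholine added at 50nM. Intracellular calcium was read kinetically on FDSS for 3 min.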

[13] = molecular target: Muscarinic acetylcholine receptor M1 (Homo sapiens) (UniProt P11229); experiment: Cholinergic receptor muscarinic 1 (CHRM1) small molecule agonists, cell-based qHTS assay (AID 1963589); further: nearly all actives have a fitted effect of over 35% in size
Summary of the method: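 Agonist-mode calcium-flux screen: compounds at 15 concentrations, three independent runs, were pin-transferred onto dye-loaded human CHRM1-CHO cells. Fluorescence was then recorded kinetically every second over minutes.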

[14] = cAMP Responsive Elements (CRE) small molecule agonists, cell-based qHTS assay (AID 1963590)
Summary of the method: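 Agonist mode: compound added to CRE-bla HEK 293T cells (2,000/well, 18 h after plating) for 3 h at 37 C/5% CO2. Reporter activity detected via FRET beta-lactamase substrate, 2 h room-temperature loading.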

[15] = cAMP Responsive Elements (CRE) small molecule antagonists, cell-based qHTS assay (AID 1963591; active means well fitted inhibition curve with a large enough effect in the signal ratio in the repeat runs, not every such curve was filed as active; the % refers to the signal ratio)
Summary of the method: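 Antagonist mode: compounds are added alongside the adenylyl cyclase activator NKH477 (0.25 uM final) to CRE-bla HEK293T cells for 3 h. LiveBLAzer FRET substrate, 2 h at room temperature, reports bla expression.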

[16] = molecular target: Beta-2 adrenergic receptor (Homo sapiens) (UniProt P07550); experiment: Adrenergic beta2 receptor (ADRB2) small molecule antagonists, cell-based qHTS assay (AID 1963592); further: series mostly up to about 92 µM; nearly all actives have a fitted effect of over 50% in size
Summary of the method: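 Assay format: CHO-ADRB2 cells, 18-20hr seeding at 37C/5% CO2, then compound plus 1nM isoproterenol agonist mix for 0.5hr RT. Homogeneous time-resolved fluorescence cAMP detection after 1hr, expressed as 665/615 nm ratio.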

[17] = molecular target: D(2) dopamine receptor (Homo sapiens) (UniProt P14416); experiment: Dopamine D2 receptor (DRD2) small molecule agonists, cell-based qHTS assay (AID 1963594); further: nearly all actives have a fitted effect of over 35% in size
Summary of the method: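 cAMP accumulation in DRD2-HEK293 cells measured by HTRF after 1 h detection; compounds added 10 min before NKH477 (200nM […]) forskolin-analogue stimulation, 30 min at room temperature, with Ro20-1724 present at 0.1 mM final.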

[18] = molecular target: D(2) dopamine receptor (Homo sapiens) (UniProt P14416); experiment: Dopamine D2 receptor (DRD2) small molecule antagonists, cell-based qHTS assay (AID 1963595; active means well fitted inhibition curve with a large enough effect in the signal ratio in the repeat runs, with a control signal flat; the % refers to the signal ratio)
Summary of the method: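 Antagonist mode in DRD2-HEK293 cells: after compound addition with 0.1 mM Ro20-1724, cells received quinpirole (12 nM) and NKH477 (200 nM) for 30 min at room temperature; HTRF cAMP read after 1 h detection.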

[19] = p53 small molecule agonists, cell-based qHTS assay (AID 1963582; active means well fitted activation curve with a large enough effect in the signal ratio in the repeat runs, not every such curve was filed as active; the % refers to the signal ratio)
Summary of the method: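 Read-out is beta-lactamase FRET fluorescence after 2 h at room temperature with LiveBLAzer B/G substrate. p53 response element-bla cells were treated 16 h at 37 C with compounds in DMSO, added 5 h after seeding.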

[20] = molecular target: Beta-2 adrenergic receptor (Homo sapiens) (UniProt P07550); experiment: Adrenergic beta2 receptor (ADRB2) small molecule agonists, cell-based qHTS assay (AID 1963593);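 further: CHO cells stably overexpressing human ADRB2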
Summary of the method: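 CHO cells stably over-expressing ADRB2 were plated overnight at 37C, then dosed with compounds plus a stimulation mix containing 100uM IBMX and 25uM Ro-20-1724 for 0.5hr at room temperature. cAMP was measured by HTRF competition, 1hr.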

Measured: Potency

Sequence of Beta-2 adrenergic receptor (Homo sapiens) (P07550 whole entry, looked up): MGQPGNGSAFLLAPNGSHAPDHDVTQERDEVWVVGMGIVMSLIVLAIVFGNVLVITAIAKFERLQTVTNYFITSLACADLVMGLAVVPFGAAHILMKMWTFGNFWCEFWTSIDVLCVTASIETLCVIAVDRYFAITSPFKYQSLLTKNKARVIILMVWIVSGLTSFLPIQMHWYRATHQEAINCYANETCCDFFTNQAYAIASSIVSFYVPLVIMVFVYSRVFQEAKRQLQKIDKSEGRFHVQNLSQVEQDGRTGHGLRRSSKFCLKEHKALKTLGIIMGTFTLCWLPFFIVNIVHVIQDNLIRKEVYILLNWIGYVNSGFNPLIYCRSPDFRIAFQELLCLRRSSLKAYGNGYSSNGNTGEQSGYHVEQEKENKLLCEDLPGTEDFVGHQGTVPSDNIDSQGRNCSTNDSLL
Sequence of KiSS-1 receptor (Homo sapiens) (Q969F8 whole entry, looked up): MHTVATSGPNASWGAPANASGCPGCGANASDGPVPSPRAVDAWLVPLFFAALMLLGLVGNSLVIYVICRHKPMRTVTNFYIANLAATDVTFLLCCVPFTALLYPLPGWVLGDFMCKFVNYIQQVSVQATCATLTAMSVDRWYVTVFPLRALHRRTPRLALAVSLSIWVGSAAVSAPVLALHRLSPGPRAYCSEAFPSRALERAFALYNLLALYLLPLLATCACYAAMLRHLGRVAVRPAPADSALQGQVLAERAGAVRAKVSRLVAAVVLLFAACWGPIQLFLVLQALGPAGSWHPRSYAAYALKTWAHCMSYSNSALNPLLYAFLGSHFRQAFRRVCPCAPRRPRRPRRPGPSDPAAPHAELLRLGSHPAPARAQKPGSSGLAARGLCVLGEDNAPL
Sequence of D(2) dopamine receptor (Homo sapiens) (P14416 whole entry, looked up): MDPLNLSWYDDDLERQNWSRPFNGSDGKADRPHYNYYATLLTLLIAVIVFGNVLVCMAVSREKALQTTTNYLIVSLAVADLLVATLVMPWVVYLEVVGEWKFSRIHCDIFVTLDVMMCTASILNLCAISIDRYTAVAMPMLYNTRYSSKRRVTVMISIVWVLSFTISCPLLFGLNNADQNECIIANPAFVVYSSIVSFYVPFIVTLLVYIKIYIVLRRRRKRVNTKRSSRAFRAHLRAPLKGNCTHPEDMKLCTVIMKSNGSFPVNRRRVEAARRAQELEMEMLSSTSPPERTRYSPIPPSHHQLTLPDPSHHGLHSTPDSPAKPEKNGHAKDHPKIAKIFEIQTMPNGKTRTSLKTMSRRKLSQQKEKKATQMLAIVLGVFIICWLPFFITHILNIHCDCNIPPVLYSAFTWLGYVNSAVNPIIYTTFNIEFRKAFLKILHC
Sequence of Gonadotropin-releasing hormone receptor (Homo sapiens) (P30968 whole entry, looked up): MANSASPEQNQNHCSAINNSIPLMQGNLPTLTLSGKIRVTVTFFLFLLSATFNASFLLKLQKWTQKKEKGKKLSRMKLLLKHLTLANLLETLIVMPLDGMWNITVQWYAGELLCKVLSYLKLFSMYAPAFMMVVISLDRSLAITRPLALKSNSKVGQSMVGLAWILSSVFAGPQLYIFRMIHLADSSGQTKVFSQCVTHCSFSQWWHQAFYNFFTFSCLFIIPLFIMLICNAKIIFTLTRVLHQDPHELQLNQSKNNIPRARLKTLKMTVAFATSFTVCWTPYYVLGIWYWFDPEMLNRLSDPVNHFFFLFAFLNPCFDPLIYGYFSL
Sequence of 5-hydroxytryptamine receptor 2A (Homo sapiens) (P28223 whole entry, looked up): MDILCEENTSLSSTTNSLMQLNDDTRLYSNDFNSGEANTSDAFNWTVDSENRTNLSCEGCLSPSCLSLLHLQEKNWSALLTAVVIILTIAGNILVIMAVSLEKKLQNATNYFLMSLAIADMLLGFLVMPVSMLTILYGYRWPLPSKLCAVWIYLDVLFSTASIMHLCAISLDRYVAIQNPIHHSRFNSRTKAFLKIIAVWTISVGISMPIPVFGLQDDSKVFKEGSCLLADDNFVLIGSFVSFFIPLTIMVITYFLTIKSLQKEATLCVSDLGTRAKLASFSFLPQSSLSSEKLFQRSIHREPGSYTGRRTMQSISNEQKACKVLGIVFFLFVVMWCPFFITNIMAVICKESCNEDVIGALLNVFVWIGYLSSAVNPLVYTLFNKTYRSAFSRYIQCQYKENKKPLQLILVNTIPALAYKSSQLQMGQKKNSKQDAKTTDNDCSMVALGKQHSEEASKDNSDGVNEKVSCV
Sequence of Muscarinic acetylcholine receptor M1 (Homo sapiens) (P11229 whole entry, looked up): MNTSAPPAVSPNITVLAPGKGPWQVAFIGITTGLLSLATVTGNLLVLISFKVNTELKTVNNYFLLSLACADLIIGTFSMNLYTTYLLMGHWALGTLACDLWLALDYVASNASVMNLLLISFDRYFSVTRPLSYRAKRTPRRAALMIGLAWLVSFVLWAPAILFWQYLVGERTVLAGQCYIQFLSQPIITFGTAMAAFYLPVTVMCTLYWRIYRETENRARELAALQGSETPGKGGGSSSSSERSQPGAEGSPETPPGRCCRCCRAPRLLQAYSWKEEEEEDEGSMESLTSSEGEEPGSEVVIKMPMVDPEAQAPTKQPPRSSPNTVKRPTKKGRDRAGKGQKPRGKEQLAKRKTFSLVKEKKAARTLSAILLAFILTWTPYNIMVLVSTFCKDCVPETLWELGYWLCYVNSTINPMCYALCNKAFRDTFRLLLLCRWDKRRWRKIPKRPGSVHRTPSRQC

Nc1ccccc1S(=O)(=O)c1ccccc1
inactive: [1] | [2] | [3] | [4] | [5] | [6] | [7] | [8] | [9] | [10] | [11] | [12] | [13] | [14] | [15] | [16] | [17] | [18]

C/C=C(\C)C=O
inactive: [1] | [2] | [3] | [4] | [5] | [6] | [7] | [8] | [9] | [19] | [10] | [11] | [13] | [14] | [15] | [16] | [17] | [18]

NC12CC3CC(CC(C3)C1)C2
inactive: [1] | [2] | [3] | [4] | [5] | [6] | [7] | [8] | [9] | [19] | [14] | [15] | [16] | [20] | [17] | [18]

CCCCOc1ccc(OCCCN2CCOCC2)cc1
inactive: [1] | [2] | [3] | [4] | [5] | [6] | [7] | [8] | [9] | [19] | [14] | [16] | [20] | [18]

O=C(Oc1ccccc1C(=O)O)c1ccccc1O
inactive: [1] | [2] | [3] | [4] | [5] | [6] | [7] | [8] | [9] | [19] | [14] | [15] | [16] | [20] | [17] | [18]

CCCCCCCCCCCCCCCCCCN(C)C
inactive: [1] | [2] | [3] | [4] | [5] | [6] | [7] | [8] | [9] | [19] | [11] | [12] | [13] | [14] | [15] | [16] | [20] | [17] | [18]

OCc1ccccn1
inactive: [1] | [2] | [3] | [4] | [5] | [6] | [8] | [9] | [19] | [10] | [11] | [12] | [13] | [14] | [15] | [16] | [17] | [18]
